Results reported in PubChem BioAssay (NCI).
The panel holds about 79,000 compounds, 15% with a hit somewhere; the sample as a whole holds those more often. Values without a mark were called inactive. Activity calls are given as the source filed them. No stated cut-off is given here; in the data, active means growth inhibition above about 70%; inactive means the rest.

Key:
[1] = NCI Yeast Anticancer Drug Screen. Data for the wt1 strain (AID 149);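 further: 0% = growth of vehicle-treated wt1 cultures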; details: S. cerevisiae wt1 strain (SPY 50644) growth inhibition, hits give high values
Outline: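 Readout: yeast growth inhibition, normalised to vehicle controls, in the wt1 strain exposed to test compounds.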

[2] = NCI Yeast Anticancer Drug Screen. Data for the rad50EPP+ strain (AID 151);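 further: 0% = growth of vehicle-treated control cultures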; details: S. cerevisiae rad50 mutant strain, hits give high values
Outline: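 Yeast strain carrying rad50 alteration (rad50EPP+) exposed to compounds; growth inhibition measured relative to vehicle-treated controls.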

[3] = NCI Yeast Anticancer Drug Screen. Data for the mgt1 strain (AID 153); details: S. cerevisiae mgt1 mutant growth inhibition, hits give high values
Outline: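 Yeast mgt1 strain (DNA repair/cell-cycle alteration panel) exposed to compounds; growth inhibition measured relative to vehicle-treated controls.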

[4] = NCI Yeast Anticancer Drug Screen. Data for the rad50 strain (AID 155);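 further: 0% = growth of vehicle-only cultures of the same strain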; details: S. cerevisiae rad50 strain growth inhibition, hits give high values
Outline: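 Compounds were tested on a yeast strain with an engineered DNA damage repair alteration; the reported value is growth inhibition normalised to vehicle treatment.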

[5] = NCI Yeast Anticancer Drug Screen. Data for the mec2-1 strain (AID 157); details: S. cerevisiae mec2-1 strain, hits give high values
Outline: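 mec2-1 yeast strain, carrying an alteration in DNA damage repair or cell cycle control, was exposed to compounds; growth inhibition was measured relative to vehicle-treated controls.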

[6] = NCI Yeast Anticancer Drug Screen. Data for the sgs1 mgt1 strain (AID 161);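 further: 0% = growth of cultures given vehicle only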; details: S. cerevisiae sgs1 mgt1 strain, hits give high values
Outline: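 Percent growth inhibition was derived by comparing compound-exposed mutant yeast with vehicle-exposed cultures. The strain carries alterations in DNA damage repair.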

[7] = NCI Yeast Anticancer Drug Screen. Data for the CLN2oe strain (AID 163);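 further: 0% = growth of vehicle-only control cultures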; details: S. cerevisiae CLN2oe strain, hits give high values
Outline: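 Yeast cells carrying a defined cell-cycle control alteration were exposed to test compounds. Growth inhibition was scored against vehicle-treated control cultures.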

[8] = NCI Yeast Anticancer Drug Screen. Data for the bub3 strain (AID 167); details: S. cerevisiae bub3 mutant strain, hits give high values
Outline: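 Growth of a checkpoint-deficient yeast mutant is measured after compound exposure. Values represent inhibition relative to vehicle.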

[9] = NCI Yeast Anticancer Drug Screen. Data for the mlh1 strain (AID 171);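 further: 0% = growth of vehicle-treated control cultures of the same strain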; details: S. cerevisiae mlh1 strain growth inhibition, hits give high values
Outline: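 Yeast carrying a defined genetic alteration in DNA damage repair or cell cycle control were exposed to test compounds. Growth inhibition was measured relative to vehicle-treated controls.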

[10] = NCI Yeast Anticancer Drug Screen. Data for the mlh1 rad18 strain (AID 175); details: S. cerevisiae mlh1 rad18 strain growth inhibition, hits give high values
Outline: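 Growth inhibition of the yeast strain was measured after compound exposure and expressed relative to vehicle-treated controls. The strain carries defined defects in DNA damage repair.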

[11] = NCI Yeast Anticancer Drug Screen. Data for the rad18 strain (AID 177); details: S. cerevisiae rad18 mutant growth inhibition, hits give high values
Outline: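 Yeast carrying a defined DNA damage repair alteration were exposed to compounds. Growth inhibition was expressed relative to vehicle-treated controls.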

[12] = NCI Yeast Anticancer Drug Screen. Data for the rad14 strain (AID 159);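 further: 0% = growth of vehicle-treated control cultures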; details: S. cerevisiae rad14 strain growth inhibition, hits give high values
Outline: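 Compound-treated yeast with a defined DNA-repair lesion; growth inhibition normalised to vehicle-treated cultures.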

[13] = NCI Yeast Anticancer Drug Screen. Data for the cln2 rad14 strain (AID 165);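 further: 0% = growth equal to vehicle treated cultures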; details: S. cerevisiae cln2 rad14 strain, hits give high values
Outline: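 Yeast carrying cln2 and rad14 alterations (cell cycle control and DNA damage repair) were exposed to compounds. Growth inhibition was measured against vehicle-treated controls.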

[14] = NCI Yeast Anticancer Drug Screen. Data for the wt2 strain (AID 169);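 further: 0% = growth of vehicle-treated yeast cultures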; details: S. cerevisiae wt2 strain growth inhibition, hits give high values
Outline: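 Yeast cells were exposed to test compounds, and growth inhibition was measured relative to vehicle-treated controls.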

[15] = NCI Yeast Anticancer Drug Screen. Data for the sgs1 strain (AID 173);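 further: 0% = growth of vehicle-only control cultures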; details: S. cerevisiae sgs1 mutant, hits give high values
Outline: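 Yeast mutant strains carrying defined defects in DNA damage repair or cell cycle control were exposed to test compounds. Growth inhibition was scored against vehicle-treated controls.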

[16] = at 5.0 µM (retest, dose inferred, filed as 0.5)
[17] = at 50.0 µM (retest, dose inferred, filed as 5.0)

`CCCCCCCCCC/C=C\CC(=O)O` showed a growth inhibition ([1]; at 1.2 µM) of -1%, a growth inhibition ([1]; at 3.7 µM) of -2% and a growth inhibition ([1]; at 11.0 µM) of -3%. For the same compound, the growth inhibition ([1]; at 33.0 µM) was 2%, the growth inhibition ([1]; at 100.0 µM) was 97% (active) and the growth inhibition ([2]; at 1.2 µM) was -4%. For the same compound, the growth inhibition ([2]; at 3.7 µM) was 3%, the growth inhibition ([2]; at 11.0 µM) was 11% and the growth inhibition ([2]; at 33.0 µM) was 22%. For the same compound, the growth inhibition ([2]; at 100.0 µM) was 47%, the growth inhibition ([3]; at 1.2 µM) was -3% and the growth inhibition ([3]; at 3.7 µM) was -2%. The growth inhibition ([3]; at 11.0 µM) was -2%, the growth inhibition ([3]; at 33.0 µM) was 28% and the growth inhibition ([3]; at 100.0 µM) was 99% (active). It also gave a growth inhibition ([4]; at 1.2 µM) of 0%, a growth inhibition ([4]; at 3.7 µM) of -1% and a growth inhibition [4, 16] of -1%. For the same compound, the growth inhibition ([4]; at 11.0 µM) was 17%, the growth inhibition ([4]; at 33.0 µM) was 18% and the growth inhibition [4, 17] was 81% (active). For the same compound, the growth inhibition ([4]; at 50.0 µM) was -10.8%, the growth inhibition ([4]; at 100.0 µM) was 99% (active) and the growth inhibition ([5]; at 1.2 µM) was -3%. It also gave a growth inhibition ([5]; at 3.7 µM) of 0%, a growth inhibition [5, 16] of 5% and a growth inhibition ([5]; at 11.0 µM) of 1%. The growth inhibition ([5]; at 33.0 µM) was 8%, the growth inhibition [5, 17] was 74% (active) and the growth inhibition ([5]; at 50.0 µM) was -0.8%. For the same compound, the growth inhibition ([5]; at 100.0 µM) was 99% (active), the growth inhibition [6, 16] was -1% and the growth inhibition [6, 17] was 89% (active). For the same compound, the growth inhibition ([6]; at 50.0 µM) was 6.35%, the growth inhibition ([7]; at 1.2 µM) was -3% and the growth inhibition ([7]; at 3.7 µM) was -1%. The growth inhibition ([7]; at 11.0 µM) was -1%, the growth inhibition ([7]; at 33.0 µM) was -5% and the growth inhibition ([7]; at 100.0 µM) was 73% (active). For the same compound, the growth inhibition ([8]; at 1.2 µM) was -2%, the growth inhibition ([8]; at 3.7 µM) was -4% and the growth inhibition [8, 16] was 1%. The growth inhibition ([8]; at 11.0 µM) was -8%, the growth inhibition ([8]; at 33.0 µM) was -3% and the growth inhibition [8, 17] was 1%. For the same compound, the growth inhibition ([8]; at 50.0 µM) was 36.1%, the growth inhibition ([8]; at 100.0 µM) was 98% (active) and the growth inhibition ([9]; at 1.2 µM) was 0%. For the same compound, the growth inhibition ([9]; at 3.7 µM) was -4%, the growth inhibition ([9]; at 11.0 µM) was -3% and the growth inhibition ([9]; at 33.0 µM) was 11%. The growth inhibition ([9]; at 100.0 µM) was 99% (active), the growth inhibition [10, 16] was 4% and the growth inhibition [10, 17] was 87% (active). For the same compound, the growth inhibition ([10]; at 50.0 µM) was -21.2%, the growth inhibition ([11]; at 1.2 µM) was -3% and the growth inhibition ([11]; at 3.7 µM) was 2%. For the same compound, the growth inhibition ([11]; at 11.0 µM) was -1%, the growth inhibition ([11]; at 33.0 µM) was 48% and the growth inhibition ([11]; at 100.0 µM) was 99% (active).
Compound `CCOC(=O)/C(O)=C(/C=N/C(=S)Nc1c(CC)cccc1CC)C(=O)OCC` has a growth inhibition ([1]; at 1.2 µM) of -31%, a growth inhibition ([1]; at 3.7 µM) of -7% and a growth inhibition ([1]; at 11.0 µM) of 2%. For the same compound, the growth inhibition ([1]; at 33.0 µM) was 21%, the growth inhibition ([1]; at 100.0 µM) was 33% and the growth inhibition ([2]; at 1.2 µM) was -3%. The growth inhibition ([2]; at 3.7 µM) was -1%, the growth inhibition ([2]; at 11.0 µM) was -5% and the growth inhibition ([2]; at 33.0 µM) was -3%. It also gave a growth inhibition ([2]; at 100.0 µM) of -7%, a growth inhibition ([3]; at 1.2 µM) of -7% and a growth inhibition ([3]; at 3.7 µM) of -6%. For the same compound, the growth inhibition ([3]; at 11.0 µM) was 0%, the growth inhibition ([3]; at 33.0 µM) was 20% and the growth inhibition ([3]; at 100.0 µM) was 35%. It also gave a growth inhibition ([4]; at 1.2 µM) of -6%, a growth inhibition ([4]; at 3.7 µM) of -3% and a growth inhibition [4, 16] of 7%. It also gave a growth inhibition ([4]; at 11.0 µM) of 11%, a growth inhibition ([4]; at 33.0 µM) of 36% and a growth inhibition [4, 17] of 65%. The growth inhibition ([4]; at 50.0 µM) was 65.3%, the growth inhibition ([4]; at 100.0 µM) was 47% and the growth inhibition ([5]; at 1.2 µM) was -10%. For the same compound, the growth inhibition ([5]; at 3.7 µM) was -5%, the growth inhibition [5, 16] was 3% and the growth inhibition ([5]; at 11.0 µM) was 10%. The growth inhibition ([5]; at 33.0 µM) was 27%, the growth inhibition [5, 17] was 34% and the growth inhibition ([5]; at 50.0 µM) was 24.6%. For the same compound, the growth inhibition ([5]; at 100.0 µM) was 36%, the growth inhibition ([12]; at 1.2 µM) was -7% and the growth inhibition ([12]; at 3.7 µM) was -7%. For the same compound, the growth inhibition ([12]; at 11.0 µM) was -2%, the growth inhibition ([12]; at 33.0 µM) was 20% and the growth inhibition ([12]; at 100.0 µM) was 38%. For the same compound, the growth inhibition ([7]; at 1.2 µM) was -16%, the growth inhibition ([7]; at 3.7 µM) was -23% and the growth inhibition ([7]; at 11.0 µM) was -19%. The growth inhibition ([7]; at 33.0 µM) was -1%, the growth inhibition ([7]; at 100.0 µM) was 29% and the growth inhibition [13, 16] was -1%. It also gave a growth inhibition [13, 17] of 25%, a growth inhibition ([13]; at 50.0 µM) of 35.2% and a growth inhibition ([8]; at 1.2 µM) of -9%. For the same compound, the growth inhibition ([8]; at 3.7 µM) was -10%, the growth inhibition [8, 16] was -20% and the growth inhibition ([8]; at 11.0 µM) was -5%. For the same compound, the growth inhibition ([8]; at 33.0 µM) was 12%, the growth inhibition [8, 17] was 49% and the growth inhibition ([8]; at 50.0 µM) was 67%. The growth inhibition ([8]; at 100.0 µM) was 31%, the growth inhibition ([14]; at 1.2 µM) was -7% and the growth inhibition ([14]; at 3.7 µM) was -6%. The growth inhibition ([14]; at 11.0 µM) was -1%, the growth inhibition ([14]; at 33.0 µM) was 23% and the growth inhibition ([14]; at 100.0 µM) was 40%. It also gave a growth inhibition ([9]; at 1.2 µM) of -6%, a growth inhibition ([9]; at 3.7 µM) of -4% and a growth inhibition ([9]; at 11.0 µM) of 6%. The growth inhibition ([9]; at 33.0 µM) was 28%, the growth inhibition ([9]; at 100.0 µM) was 45% and the growth inhibition ([15]; at 1.2 µM) was -8%. For the same compound, the growth inhibition ([15]; at 3.7 µM) was 3%, the growth inhibition ([15]; at 11.0 µM) was 17% and the growth inhibition ([15]; at 33.0 µM) was 42%. The growth inhibition ([15]; at 100.0 µM) was 53%, the growth inhibition [10, 16] was -8% and the growth inhibition [10, 17] was 36%. The growth inhibition ([10]; at 50.0 µM) was 59.9%, the growth inhibition ([11]; at 1.2 µM) was -4% and the growth inhibition ([11]; at 3.7 µM) was -8%. It also gave a growth inhibition ([11]; at 11.0 µM) of 8%, a growth inhibition ([11]; at 33.0 µM) of 46% and a growth inhibition ([11]; at 100.0 µM) of 62%.
